Assay outcomes deposited in PubChem by National Center for Advancing Translational Sciences (NCATS).
Only some compounds are listed: those with a hit (about 17% of all), similar ones and a draw of the others.
DT40 TDP1 CPT – growth inhibition of DT40 Tdp1-/-;hTDP1 cells with camptothecin (screen for TDP1 inhibitors); chicken DT40 Tdp1-/-;hTDP1 cells + 20 nM CPT, ATP luminescence, 48 h; Potency, µM (highest dose often 46.2 µM), for inactives: top-dose activity change, negative = growth inhibition, usual class: inhibitors; hit rate 12% among 420,000; AID 686979; further: on the % scale 0 is the no-effect control and ±100 the full control effect; nearly all actives have a fitted effect of over 55% in size
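Chicken DT40 Tdp1-/- cells complemented with human TDP1, 400 cells/well, exposed to compounds plus 20 nM camptothecin for at least 48 h at 37 C; viability read as ATP content by CellTiter-Glo luminescence.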
ATXN viability – cell viability loss in ATXN counter-screen; AID 651635; Potency, µM (titrated, usually from 56.7 µM), usual class: cytotoxic; S2 cells (HEK-293 line with an ATXN2-luciferase reporter) viability, CellTiter-Fluor protease fluorescence, 24 h; hit rate 0.49% among 400,000; further: nearly all actives have a fitted effect of over 40% in size
TDP1 cell noCPT – qHTS for Inhibitors of human tyrosyl-DNA phosphodiesterase 1 (TDP1): qHTS in cells in absence of CPT; DT40 Tdp1-/- hTDP1 cells, no CPT, ATP luminescence, 48 h; Potency, µM (doses to about 46.2 µM), for the others: at the highest dose activity change, negative = growth inhibition, most hits filed as inhibitors; hit rate 15% among 420,000; AID 686978, 2013; further: on the % scale 0 is the no-effect control and ±100 the full control effect; nearly all actives have a fitted effect of over 55% in size
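A cellular qHTS used chicken DT40 cells lacking endogenous Tdp1 but carrying stably transfected human TDP1. Compounds were applied without camptothecin, and cell growth kinetics were judged by ATP-dependent luminescence after ≥48 hr.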
ATXN2 expr inh – inhibitors of ATXN2 expression; HEK-293 ATXN2-luciferase reporter, luminescence, 24 h; Potency, µM (top dose mostly 57 µM), for inactives: at the highest dose activity change, negative = inhibition, actives largely listed as inhibitors; hit rate 0.72% among 360,000; AID 1745845; further: on the % scale 0 is the no-effect control and ±100 the full control effect; nearly all actives have a fitted effect of over 55% in size
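qHTS (up to 57 uM final) was run with 24 h compound exposure of reporter cells at 37 °C. Each well was multiplexed: SteadyGlo luminescence measured ATXN2-luciferase expression after a fluorogenic Gly-Phe-AFC viability readout (25 uM final).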
TGFb SMAD3 inh – inhibitors of TGF-b signaling; HepG2 CAGA-GFP TGF-b/SMAD3 reporter, GFP fluorescence, 18 h; TGF-beta stimulated, 500 pg/mL final; Potency, µM (titrated, usually from 46.1 µM), inactives show at the highest dose activity, negative = inhibition, actives largely listed as inhibitors; hit rate 1.2% among 410,000; AID 588855; further: on the % scale 0 is the no-effect control and ±100 the full control effect; nearly all actives have a fitted effect of over 65% in size
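HEPG2 CAGA-GFP reporter cells (1000/well, DMEM with 1% FBS) received compounds, then recombinant TGF-beta at 500 pg/mL final for 18 hours at 37 degrees C. Per-cell GFP summed per well was normalised to unstimulated and stimulated DMSO controls before curve fitting.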
HepG2 tox – kills HepG2 cells in TGF-b inhibitor counter-screen; HepG2 CAGA-GFP viability, ATP luminescence, 18 h; Potency, µM (top dose mostly 46.1 µM), for the others: at the top dose activity change, negative = cytotoxicity, actives largely listed as cytotoxic; hit rate 0.76% among 410,000; AID 588856
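HepG2 CAGA-GFP cells (1000/well, DMEM with 1% FBS) received compound, then TGF-beta at 500 pg/mL final, and were incubated 18 hours at 37 degrees C. Viability was read by CellTiter-Glo luminescence. Media-only wells were set as complete cell-killing and DMSO as no toxicity.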
Numbers without * were called inactive; i = inactive; u = inconclusive; x = no result given; [ ] = dose if it differs, or a comment. The call rests on the fitted dose curve; in most records, active means well fitted curve in the direction sought with a large enough effect; inconclusive means small, poorly fitted or top-dose-only effect, or another doubt; inactive means no such curve, though single readings can be large; an effect the other way counts as inactive or inconclusive. Potency means the concentration at half of the fitted maximal effect.

SMILES	DT40 TDP1 CPT	ATXN viability	TDP1 cell noCPT	ATXN2 expr inh	TGFb SMAD3 inh	HepG2 tox
Cc1cc(SCC(=O)c2ccc(O)c(O)c2)n2nc(C)c(-c3ccccc3)c2n1	18µM*	u	15µM*	u	18µM*	-28%
Cc1cc(N)n2ncc(-c3cccc(Br)c3)c2n1	-7%	i	-20%	56%	u	-51%
Cc1cc(C)c(S(=O)(=O)Nc2ccc(-c3ccc(N4CCCCC4)nn3)cc2)cc1C	8.2µM*	i	18µM*	11%	-7%	-18%
Cc1ccc(C)c(NS(=O)(=O)c2ccc3c(c2)Cc2cc(S(=O)(=O)Nc4cc(C)ccc4C)ccc2-3)c1	21µM*	i	13µM*	-32%	-13%	-33%
COc1ccc(CN2CCC3(CCC(CNC(=O)C4CCCO4)O3)CC2)c(C)c1C (stereo unspecified)	u	i	-10%	x	x	x
Cc1ccccc1CN1c2ccccc2-c2nc(SCC(=O)Nc3cc(F)ccc3F)ncc2S1(=O)=O	u	i	10µM*	-11%	11%	13%
CC(=O)O[C@]1(C(C)=O)CC[C@@H]2[C@@H]3C=C(Cl)C4=CC(=O)[C@H]5C[C@@H]5[C@]4(C)[C@H]3CC[C@]21C	x	i	x	x	x	x
COc1ccccc1CC(=O)Nc1ncc(C)s1	u	i	16µM*	x	-3%	-2%
O=C1CCC(=O)N1CC1CC2CCC1C2 (stereo unspecified)	5%	i	1%	0%	-2%	1%
COc1ccc(NC(=O)CSc2ncccc2C(=O)O)cc1OC	5%	i	-4%	11%	-1%	0%
COc1ccccc1CN1CCN(C(=O)c2cccc3ccccc23)CC1	-11%	u	u	-18%	-25%	-40%
CCC(=O)NC(=S)Nc1ccc2oc(-c3ccc(OC)cc3)nc2c1	-28%	i	-27%	18%	10%	13%
NC(=O)c1nsc(C(=O)N(c2ccc3c(c2)OCCO3)C(C(=O)NCC2CCCO2)c2ccc(F)cc2)c1N (stereo unspecified)	15µM*	i	18µM*	3%	2%	-16%
O=C(OCC(=O)N(c1ccccc1)C1CCCCC1)c1ccc(CO)cc1	u	x	u	x	-7%	-13%
Cc1cccc(C)c1OCC(O)CN1CCc2ccccc2C1 (stereo unspecified)	4.6µM*	i	6.5µM*	-25%	-3%	-2%
Cc1ccc(NC(=O)CCn2ccc([N+](=O)[O-])n2)nc1	-8%	i	-4%	-17%	-2%	8%
Cc1cc2nc3ccc(=[N+](C)C)cc-3sc2cc1N	1.2µM*	13µM*	0.41µM*	7.1µM*	u	8.9µM*
CC(C)[C@@H](C)/C=C/[C@@H](C)[C@H]1CC[C@H]2/C(=C/C=C3\C[C@@H](O)CC[C@@H]3C)CCC[C@]12C	u	x	17µM*	x	x	x
O=C(CCN1CCN(c2ccccc2)CC1)c1ccc(Cl)cc1	5.2µM*	i	6.5µM*	-2%	u	-91%
Cc1cccc(CNc2ncnc3ccc(-c4ccc(C(=O)N(C)C)cc4)cc23)c1	u	x	26µM*	x	x	x
CCCC(=O)NC(c1cccs1)c1cc(Cl)c2cccnc2c1O (stereo unspecified)	5.2µM*	i	2.9µM*	-22%[11.3 µM]	u	-31%
O=C(O)c1cc(-c2ccco2)nc2ccccc12	-4%	i	0%	2%	-2%	-5%
